Reference: PubChem BioAssay (NCATS)
Results filed as inconclusive are left out. The source made the active and inactive calls. Calls follow the shape of the dose curve; as a rule, active = well fitted cell-killing curve with a large enough effect; inconclusive = small, poorly fitted or top-dose-only effect, or effect the other way; inactive = flat fitted curve, though single readings scatter.

Legend:
Assay in all cases: Primary qHTS to identify gynecologic anti-cancer compounds using libraries of approved drugs and bioactive compounds (AID 1345084); also: nearly all actives have a fitted effect of over 55% in size
C33A = conditions: Gynecologic cancer cell panel viability, ATPlite luminescence, 48 h; series mostly up to 57.5 µM
How it was run: (§1)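 48 h compound exposure at 37 C, 5% CO2; five-point qHTS. ATPlite luminescence readout of cell ATP.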

CAOV3 = conditions: Gynecologic cancer cell panel viability, ATPlite luminescence, 48 h; series mostly up to 57.5 µM
How it was run: as §1

CASKI = conditions: Gynecologic cancer cell panel viability, ATPlite luminescence, 48 h; series mostly up to 57.5 µM
How it was run: as §1

Es-2 = conditions: Gynecologic cancer cell panel viability, ATPlite luminescence, 48 h; series mostly up to 57.5 µM
How it was run: as §1

HeLa = conditions: Gynecologic cancer cell panel viability, ATPlite luminescence, 48 h; series mostly up to 57.5 µM
How it was run: as §1

Hek293T = conditions: Gynecologic cancer cell panel viability, ATPlite luminescence, 48 h, control line for the selectivity index; series mostly up to 57.5 µM
How it was run: as §1
% is scaled to controls: 0 for no effect and ±100 for the full control effect; potency is read from the fitted curve at half-maximal effect.

CC1(C(=O)O)CCCC2(C)C1CCC13CC(CCC21)C1(CO)OC31 (stereo not given)
inactive: Potency (C33A) | Potency (CAOV3) | Potency (CASKI) | Potency (Es-2) | Potency (HeLa) | Potency (Hek293T)

C=C1CC2C3(C)C(OC(C)=O)CC(=O)OC(C)(C)C3C(O)C(OC(C)=O)C2(C)C2C(=O)OC(C)C(=O)C12C (stereo not given)
inactive: Potency (C33A) | Potency (CASKI) | Potency (Es-2) | Potency (HeLa) | Potency (Hek293T)

O=C1NC(=Nc2ccccc2F)S/C1=C\c1ccc(C(=O)O)cc1
inactive: Potency (C33A) | Potency (CAOV3) | Potency (Es-2) | Potency (HeLa) | Potency (Hek293T)

CN(NC(=O)CC(=O)NN(C)C(=S)c1ccccc1)C(=S)c1ccccc1
inactive: Potency (CASKI) | Potency (Es-2) | Potency (HeLa) | Potency (Hek293T)

COc1ccc(/C=C/C(=O)O[C@@H]2[C@@H](O)[C@H](C)O[C@@H](OC3C4C=COC(O[C@@H]5O[C@H](CO)[C@@H](O)[C@H](O)[C@H]5O)C4C4(CO)OC34)[C@@H]2O)cc1OC (stereo not given in full)
inactive: Potency (C33A) | Potency (CASKI) | Potency (Es-2) | Potency (HeLa) | Potency (Hek293T)

O=C(O)C[C@H](O)C[C@H](O)/C=C/c1c(C2CC2)nc2ccccc2c1-c1ccc(F)cc1
active: Potency (HeLa) 8910 nM

NS(=O)(=O)OC[C@@H]1C[C@@H](n2ccc3c(N[C@H]4CCc5ccccc54)ncnc32)C[C@@H]1O
inactive: Potency (CASKI) | Potency (HeLa)
active: Potency (CAOV3) 631 nM | Potency (Es-2) 3160 nM | Potency (Hek293T) 2510 nM

CCc1nc(C(N)=O)c(Nc2ccc(N3CCC(N4CCN(C)CC4)CC3)c(OC)c2)nc1NC1CCOCC1
active: Potency (CASKI) 7080 nM | Potency (HeLa) 3550 nM
inactive: Potency (Es-2)

Cc1c(-c2ccnn2C)cc(C(=O)NCc2ccc(S(C)(=O)=O)cn2)c(=O)n1-c1cccc(C(F)(F)F)c1
inactive: Potency (C33A) | Potency (CASKI) | Potency (Es-2) | Potency (HeLa) | Potency (Hek293T)

C[C@@H]1C[C@H]2[C@@H]3CCC4=CC(=O)C=C[C@]4(C)[C@@]3(F)[C@@H](O)C[C@]2(C)[C@@]1(O)C(=O)COP(=O)(O)O
inactive: Potency (C33A) | Potency (CASKI) | Potency (Es-2) | Potency (HeLa) | Potency (Hek293T)

Cc1nc2c(-c3cnc(N)nc3)nc(N3CCOCC3)nc2n1C(C)C
active: Potency (C33A) 1410 nM | Potency (CASKI) 1260 nM | Potency (HeLa) 1580 nM | Potency (Hek293T) 708 nM

CC1(C)CC2C(C1)C1(C)CCC13OC3(CO)C2O (stereo not given)
inactive: Potency (C33A) | Potency (CASKI) | Potency (Es-2) | Potency (HeLa) | Potency (Hek293T)

C=C1CC2(C(=O)O)CC1CCC2C1(C)CCCC2(C)C(=O)OC(O)C21 (stereo not given)
inactive: Potency (C33A) | Potency (Es-2) | Potency (HeLa) | Potency (Hek293T)

CC(C)CC(=O)O[C@@H]1OC=C(CO[C@@H]2O[C@H](CO[C@@H]3O[C@H](CO)[C@@H](O)[C@H](O)[C@H]3O)[C@@H](O)[C@H](O)[C@H]2O)[C@H]2C[C@H](O)[C@@H](CO)[C@@H]12
inactive: Potency (C33A) | Potency (CASKI) | Potency (Es-2) | Potency (HeLa) | Potency (Hek293T)

O=C(Nc1cccnn1)N1CCC(=Cc2cccc(Oc3ccc(C(F)(F)F)cn3)c2)CC1
inactive: Potency (CAOV3) | Potency (Es-2) | Potency (HeLa)

CC(C)[C@@H](C)/C=C/[C@@H](C)[C@H]1CC[C@H]2C3=CC=C4C[C@@H](O)CC[C@]4(C)[C@H]3CC[C@]12C
inactive: Potency (C33A) | Potency (CASKI) | Potency (Es-2) | Potency (HeLa) | Potency (Hek293T)

COc1cc(/C=C/C(=O)OC[C@H]2O[C@H](O[C@]3(CO)O[C@H](CO)[C@@H](O)[C@@H]3O)[C@H](O)[C@@H](O)[C@@H]2O)cc(OC)c1O
inactive: Potency (C33A) | Potency (CASKI) | Potency (Es-2) | Potency (HeLa) | Potency (Hek293T)

C[C@H](NCc1ccc(OCc2ccccc2F)cc1)C(N)=O
inactive: Potency (C33A) | Potency (CASKI) | Potency (Es-2) | Potency (HeLa) | Potency (Hek293T)

COC(=O)C1=C[C@@H](O)[C@@H](O)[C@H](O[C@@H]2O[C@H](COC(=O)/C=C/c3ccccc3)[C@@H](O)[C@H](O)[C@H]2O)C1
inactive: Potency (C33A) | Potency (CASKI) | Potency (Es-2) | Potency (HeLa) | Potency (Hek293T)

COCCCNCC1COc2ccccc2O1 (stereo not given)
inactive: Potency (C33A) | Potency (CASKI) | Potency (Es-2) | Potency (HeLa) | Potency (Hek293T)

COCCN(C)Cc1ccc2nc3sc(C(=O)N(C)C4CCCCC4)cn3c2c1
inactive: Potency (C33A) | Potency (CASKI) | Potency (Es-2) | Potency (HeLa) | Potency (Hek293T)

CC[C@H](C)/C=C(C)/C=C/C(=O)Cc1cc(O)c(C)c(O)c1C=O
inactive: Potency (C33A) | Potency (CASKI) | Potency (Es-2) | Potency (HeLa) | Potency (Hek293T)

CNC(=O)c1ccc(Nc2ncc(C(F)(F)F)c(NCc3nccnc3N(C)S(C)(=O)=O)n2)cc1
active: Potency (Es-2) 17800 nM | Potency (HeLa) 10000 nM | Potency (Hek293T) 8910 nM

C=CC(C)(O)CO[C@@H]1O[C@H](CO)[C@@H](O)[C@H](O)[C@H]1O (stereo not given in full)
inactive: Potency (C33A) | Potency (CASKI) | Potency (Es-2) | Potency (HeLa) | Potency (Hek293T)

COC(=O)C1C(CC(C)=O)C=CC(O)C12Oc1cc(C)cc(O)c1C2=O (stereo not given)
inactive: Potency (C33A) | Potency (CASKI) | Potency (Es-2) | Potency (HeLa) | Potency (Hek293T)

O=c1ccn(C2OC(CO)C(O)C2O)c(=O)[nH]1 (stereo not given)
inactive: Potency (C33A) | Potency (CASKI) | Potency (Es-2) | Potency (HeLa) | Potency (Hek293T)

OC[C@H]1O[C@@H](OCCc2ccc(O)cc2)[C@H](O)[C@@H](O)[C@@H]1O
inactive: Potency (C33A) | Potency (CASKI) | Potency (Es-2) | Potency (HeLa) | Potency (Hek293T)

Nc1c(Br)cc(Br)cc1CNC1CCC(O)CC1 (stereo not given)
inactive: Potency (CAOV3) | Potency (Es-2) | Potency (HeLa) | Potency (Hek293T)

C/C=C(\C)C(=O)O[C@H]1[C@@H](O[C@]2(COC(=O)CC(C)C)O[C@H](COC(=O)C(C)C)[C@@H](OC(C)=O)[C@@H]2O)O[C@H](COC(C)=O)[C@@H](O)[C@@H]1O
inactive: Potency (C33A) | Potency (CASKI) | Potency (Es-2) | Potency (HeLa) | Potency (Hek293T)

NCc1ccc(OCCCc2sc(-c3ccc4c(c3)/C(=N/Nc3nc5ccccc5s3)CCC4)nc2C(=O)O)cc1
inactive: Potency (C33A) | Potency (Es-2) | Potency (Hek293T)

CN1CCC(c2c[nH]c3ccc(NC(=O)c4ccc(F)cc4)cc23)CC1
inactive: Potency (C33A) | Potency (CASKI) | Potency (Es-2) | Potency (HeLa) | Potency (Hek293T)

CC(=O)O[C@@H]1[C@H](O[C@@H]2OC[C@](O)(CO)[C@H]2O)[C@@H](O[C@@H]2O[C@@H](C)[C@H](O)[C@@H](O)[C@H]2O)[C@H](OC(=O)[C@]23CCC(C)(C)C[C@H]2C2=CCC4[C@@]5(C)C[C@H](O)[C@H](O[C@@H]6O[C@H](C(=O)O)[C@@H](O)[C@H](O)[C@H]6O)[C@@](C)(C(=O)O)C5CC[C@@]4(C)[C@]2(C)CC3)O[C@@H]1C (stereo not given in full)
inactive: activity change, negative = cytotoxicity (C33A) -3.02% [at 11.6 µM] | activity change, negative = cytotoxicity (CASKI) 0.959% [at 11.6 µM] | activity change, negative = cytotoxicity (Es-2) 1.8% [at 11.6 µM] | activity change, negative = cytotoxicity (HeLa) 0.991% [at 11.6 µM] | activity change, negative = cytotoxicity (Hek293T) 9.21% [at 11.6 µM]

CCC(CCO[C@@H]1O[C@H](CO[C@H]2OC[C@](O)(CO)[C@H]2O)[C@@H](O)[C@H](O)[C@H]1O)C(C)(C)O (stereo not given in full)
inactive: Potency (C33A) | Potency (CASKI) | Potency (Es-2) | Potency (HeLa) | Potency (Hek293T)

COc1cc(C/C(=C/NC(C)=O)N(CC(=O)Cc2ccccc2)C(C)=O)cc2c1OCO2
inactive: Potency (C33A) | Potency (CASKI) | Potency (Es-2) | Potency (HeLa) | Potency (Hek293T)

CN(C)C/C=C/C(=O)Nc1ccc(C(=O)Nc2cccc(Nc3ncc(Cl)c(-c4c[nH]c5ccccc45)n3)c2)cc1
active: Potency (CASKI) 794 nM | Potency (Es-2) 1780 nM | Potency (HeLa) 891 nM | Potency (Hek293T) 1260 nM

CCN(c1cc(C#CCN2CCOCC2)cc(C(=O)NCc2c(C)cc(C)[nH]c2=O)c1C)C1CCC(N(C)CCOC)CC1 (stereo not given)
inactive: Potency (C33A) | Potency (CASKI) | Potency (Es-2) | Potency (HeLa) | Potency (Hek293T)

CC(=O)c1cnc2ccc(-c3cc(Cl)c(O)c(Cl)c3)nc2c1NC1CCC(CN(C)C)CC1 (stereo not given)
active: Potency (C33A) 224 nM | Potency (CASKI) 1000 nM | Potency (Es-2) 891 nM | Potency (Hek293T) 562 nM

CC1=CC(=O)C[C@H]2[C@@H]1CC[C@@H](C)[C@]21CO[C@H](c2ccoc2)C1=O
inactive: Potency (C33A) | Potency (CASKI) | Potency (Es-2) | Potency (HeLa) | Potency (Hek293T)

O=C1NCc2nc3ccccc3c(=O)n2C1Cc1c[nH]c2ccccc12 (stereo not given)
inactive: Potency (C33A) | Potency (CASKI) | Potency (Es-2) | Potency (HeLa) | Potency (Hek293T)

Cc1cc(C)c(S(=O)(=O)N(Cc2ccc(-c3cccc(S(C)(=O)=O)c3)cc2)Cc2ccc(C(F)(F)F)o2)c(C)c1
inactive: Potency (C33A) | Potency (CASKI) | Potency (Es-2) | Potency (HeLa) | Potency (Hek293T)

CC(C)C1(O[C@@H]2O[C@H](CO)[C@@H](O)[C@H](O)[C@H]2O)CC=C(CO)CC1 (stereo not given in full)
inactive: Potency (C33A) | Potency (CASKI) | Potency (Es-2) | Potency (HeLa) | Potency (Hek293T)

COc1cc(N2CCC(N(C)C)CC2)ccc1Nc1ncc(Cl)c(Nc2ccccc2P(C)(C)=O)n1
active: Potency (CAOV3) 3550 nM | Potency (CASKI) 7080 nM | Potency (Es-2) 11200 nM | Potency (HeLa) 3160 nM | Potency (Hek293T) 10000 nM

COc1cc2c(Nc3ccc(Cl)c(Cl)c3F)ncnc2cc1OCC1C[C@@H]2CN(C)C[C@@H]2C1 (stereo not given in full)
active: Potency (CAOV3) 31600 nM | Potency (CASKI) 11200 nM
